The text below walks through data of PubChem BioAssay (EPA / NIEHS).

Experiment [1] can be described thus: ATG_PBREM_CIS: Attagene CIS-FACTORIAL HepG2 Assay for human Phenobarbital-responsive Enhancer Module (PBREM) (AID 2282955). As to conditions: HepG2 PBREM cis-reporter, Attagene multiplexed transcription; actives raise or lower the signal. The essentials:
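HepG2, transient MRTU transfection, 24 h dosing; RNA → oligo(dT) RT → PCR → 6-FAM extension → HpaI → CE. Bidirectional fit vs DMSO.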

In experiment [2] the target is Paired box protein Pax-6 (Homo sapiens) (UniProt P26367). Kind of experiment: ATG_Pax6_CIS: Attagene CIS-FACTORIAL HepG2 Assay for human Paired Box 6 (PAX6) (AID 2282956). The following applies: HepG2 CIS-FACTORIAL PAX6 reporter transcription, RNA readout; actives raise or lower the signal. The gist of the method:
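After twenty-four hours of chemical exposure, transfected HepG2 cells are harvested for RNA. Cis-promoter reporter transcripts are amplified, fluorescently labelled and sized by capillary electrophoresis, with gain and loss of signal scored against DMSO.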

A short description of experiment [3]: ATG_PXRE_CIS: Attagene CIS-FACTORIAL HepG2 Assay for human Pregnane X Receptor Element (PXRE) (AID 2282957). The following applies: HepG2 Attagene CIS-FACTORIAL PXRE reporter, mRNA; actives raise or lower the signal. The gist of the method:
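Cells: HepG2, transiently transfected reporter units under cis promoter control. Exposure: 24 h. Detection: reporter mRNA via RT-PCR/CE fluorescence; bidirectional fitting, DMSO-referenced.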

Experiment [4] in a line: ATG_RORE_CIS: Attagene CIS-FACTORIAL HepG2 Assay for human RAR-related Orphan Receptor Element (RORE) (AID 2282959). As to conditions: HepG2 Attagene cis-factorial RORE reporter, mRNA; actives raise or lower the signal. The gist of the method:
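Multiplexed reporter assay measuring mRNA induction from a cis promoter element in transiently transfected HepG2 cells after 24 h treatment. Detection via RT-PCR and capillary electrophoresis fluorescence; DMSO serves as baseline.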

The target in experiment [5] is Transcription factor Sp1 (Homo sapiens) (UniProt P08047). The experiment is described as follows: ATG_Sp1_CIS: Attagene CIS-FACTORIAL HepG2 Assay for human Specificity Protein 1 (Sp1) (AID 2282961). As to conditions: HepG2 Sp1 cis-reporter transcription, actives raise or lower the signal. The gist of the method: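 Measures mRNA induction of an Sp1-linked reporter in HepG2 cells 24 h post-dosing. Multiplexed reporters read by RT-PCR and capillary electrophoresis; DMSO serves as negative control and baseline.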
Chain of Transcription factor Sp1 (Homo sapiens) (P08047 whole entry, looked up): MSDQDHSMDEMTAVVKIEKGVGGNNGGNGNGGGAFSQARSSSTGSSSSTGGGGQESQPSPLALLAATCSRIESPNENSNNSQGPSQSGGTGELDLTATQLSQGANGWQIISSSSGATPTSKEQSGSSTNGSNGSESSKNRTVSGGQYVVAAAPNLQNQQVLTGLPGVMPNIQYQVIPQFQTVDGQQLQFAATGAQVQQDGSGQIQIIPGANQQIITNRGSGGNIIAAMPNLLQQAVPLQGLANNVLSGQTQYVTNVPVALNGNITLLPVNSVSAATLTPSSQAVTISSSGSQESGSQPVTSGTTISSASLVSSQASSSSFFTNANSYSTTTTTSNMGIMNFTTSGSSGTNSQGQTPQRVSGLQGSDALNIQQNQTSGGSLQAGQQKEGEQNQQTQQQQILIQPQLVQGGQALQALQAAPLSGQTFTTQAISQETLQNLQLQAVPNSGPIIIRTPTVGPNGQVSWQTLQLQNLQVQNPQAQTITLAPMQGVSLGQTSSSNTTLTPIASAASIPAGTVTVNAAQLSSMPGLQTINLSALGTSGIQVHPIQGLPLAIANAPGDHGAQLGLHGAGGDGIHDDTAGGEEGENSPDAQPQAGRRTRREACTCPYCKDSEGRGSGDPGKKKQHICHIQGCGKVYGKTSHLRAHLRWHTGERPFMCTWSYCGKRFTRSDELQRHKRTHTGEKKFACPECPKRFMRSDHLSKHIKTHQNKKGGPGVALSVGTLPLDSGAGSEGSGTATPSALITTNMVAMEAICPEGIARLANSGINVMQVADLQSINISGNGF

A short description of experiment [6]: ATG_SREBP_CIS: Attagene CIS-FACTORIAL HepG2 Assay for human Sterol Regulatory Element Binding (SREBP) (AID 2282962). The following applies: HepG2 Attagene cis-factorial SREBP reporter, mRNA; actives raise or lower the signal. The gist of the method: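 Twenty-four hours after chemical dosing of transfected HepG2 cultures, reporter RNA was converted to cDNA, amplified, end-labelled with 6-FAM and resolved by capillary electrophoresis. Responses were fitted relative to DMSO.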

Experiment [7] concerns the target Signal transducer and activator of transcription 3 (Homo sapiens) (UniProt P40763). Kind of experiment: ATG_STAT3_CIS: Attagene CIS-FACTORIAL HepG2 Assay for human Signal Transducer and Activator of Transcription 3 (STAT3) (AID 2282963). The following applies: HepG2, Attagene cis-factorial STAT3 reporter transcription; actives raise or lower the signal. The essentials: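 Values derive from bidirectional fits relative to DMSO of reporter mRNA levels, measured by RT-PCR with capillary electrophoresis, in HepG2 cells carrying transiently transfected cis-regulated reporter units and exposed 24 h.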

Experiment [8] can be described thus: ATG_TA_CIS: Attagene CIS-FACTORIAL HepG2 Assay for human TA Basal Promoter (AID 2282964). As to conditions: HepG2 Attagene CIS-factorial TA basal promoter reporter; actives raise or lower the signal. The essentials:
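Background-control readout: TA basal promoter reporter mRNA, fitted in both directions relative to DMSO. Measured by RT-PCR and capillary electrophoresis 24 hours after treating HepG2 human liver cells transiently carrying multiplexed cis-regulated reporter constructs.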

A short description of experiment [9]: ATG_TCF_b_cat_CIS: Attagene CIS-FACTORIAL HepG2 Assay for human T-Cell-Factor with beta-catenin (TCF/b-cat) (AID 2282965). As to conditions: HepG2 TCF/beta-catenin cis-reporter transcription, actives raise or lower the signal. The essentials:
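Cells of the HepG2 line carry transiently transfected reporter units whose promoters respond to endogenous factors. Twenty-four hours post-dosing, reporter mRNA induction is measured by fluorescent RT-PCR and capillary electrophoresis, with DMSO as baseline.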

Experiment [10] is described as follows: ATG_TAL_CIS: Attagene CIS-FACTORIAL HepG2 Assay for human TAL Basal Promoter (AID 2282966).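 Note: background control endpoint measuring basal TAL promoter reporter mRNA not a specific factor.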 As to conditions: HepG2 Attagene cis-factorial TAL promoter reporter; actives raise or lower the signal. The essentials:
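RT-PCR plus capillary electrophoresis quantifies reporter mRNA induction in transiently transfected HepG2 cells after 24 h chemical treatment. DMSO serves as negative control and baseline for bidirectional fitting.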

The nature of experiment [11]: ATG_TGFb_CIS: Attagene CIS-FACTORIAL HepG2 Assay for human Transforming Growth Factor (TGF) (AID 2282967). As to conditions: HepG2 Attagene CIS TGFb reporter, mRNA transcription; actives raise or lower the signal. The essentials: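 Endogenous TGFB1-linked transcription factor activity read as reporter mRNA via RT-PCR and capillary electrophoresis, 24 h after dosing transiently transfected HepG2 cells. Gain or loss of signal fitted relative to DMSO.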

A short description of experiment [12]: ATG_VDRE_CIS: Attagene CIS-FACTORIAL HepG2 Assay for human Vitamin D Receptor Element (VDRE) (AID 2282968). As to conditions: HepG2 VDRE cis-reporter transcription, actives raise or lower the signal. The gist of the method:
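Cell-based multiplexed reporter format in human liver HepG2 cells, 24 h post-dose. Fluorescence from capillary electrophoresis of reporter cDNA gives the signal, with DMSO as negative control and baseline.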

For experiment [13], the target named is X-box-binding protein 1 (Homo sapiens) (UniProt P17861). Kind of experiment: ATG_Xbp1_CIS: Attagene CIS-FACTORIAL HepG2 Assay for human X-box Binding Protein 1 (XBP1) (AID 2282972). The following applies: HepG2 XBP1 cis-element reporter, Attagene multiplex; actives raise or lower the signal. The gist of the method: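 After a 24-hour chemical exposure of HepG2 cells carrying cis-regulated reporters, reporter mRNA levels are assessed. Quantification uses RT-PCR, 6-FAM labelling and capillary electrophoresis. Gain- or loss-of-signal is fitted against DMSO.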
Chain of X-box-binding protein 1 (Homo sapiens) (P17861 whole entry, looked up): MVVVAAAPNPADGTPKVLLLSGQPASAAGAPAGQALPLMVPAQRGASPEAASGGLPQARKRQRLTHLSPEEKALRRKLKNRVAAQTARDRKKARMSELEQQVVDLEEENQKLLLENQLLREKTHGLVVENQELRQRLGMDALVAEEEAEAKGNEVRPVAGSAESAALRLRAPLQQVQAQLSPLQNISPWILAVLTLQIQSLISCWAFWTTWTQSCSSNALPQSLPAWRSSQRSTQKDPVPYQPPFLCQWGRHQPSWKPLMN

Experiment [14] is described as follows: ATG_M_19_TRANS: Attagene TRANS-FACTORIAL HepG2 Assay for M19 Transcription Factor (Internal Marker) (AID 2282974; active = hit-call score of the fitted dose curve at least 0.9, where 1 is the maximum). The following applies: HepG2 Attagene TRANS-FACTORIAL M19 internal marker reporter. The essentials: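 After transfection of HepG2 with GAL4-UAS-driven reporter constructs, cells are dosed for 24 h. Total RNA is reverse-transcribed, reporter sequences PCR-amplified and labelled, then HpaI-digested and sized by capillary electrophoresis.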

Experiment [15] can be described thus: ATG_PPRE_CIS: Attagene CIS-FACTORIAL HepG2 Assay for human Peroxisome Proliferator-activated Response Element (PPRE) (AID 2282958). The following applies: HepG2 PPRE cis-element reporter, Attagene transcription factor profiling; actives raise or lower the signal. The essentials: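 Transcript-level reporter induction in transfected HepG2 cells after 24 h chemical exposure, quantified by fluorescence from RT-PCR products separated by capillary electrophoresis.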

Experiment [16] is described as follows: ATG_Sox_CIS: Attagene CIS-FACTORIAL HepG2 Assay for human SRY-box transcription factor (SOX) (AID 2282960). As to conditions: HepG2 Attagene cis-factorial SOX reporter, mRNA; actives raise or lower the signal. The essentials:
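Cells were transfected with reporter constructs under cis-regulatory promoters, then exposed to chemicals for 24 h. Reporter transcripts were quantified by fluorescence after RT-PCR and capillary electrophoresis; activity was fitted in both directions against DMSO.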

Experiment [17] concerns the target Nuclear receptor subfamily 1 group I member 3 (Homo sapiens) (UniProt Q14994). The experiment is described as follows: ATG_CAR_TRANS: Attagene TRANS-FACTORIAL HepG2 Assay for human Constitutive Androstane Receptor (CAR) (AID 2282969; active = hit-call score of the fitted dose curve at least 0.9, where 1 is the maximum;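 note: activators raise reporter mRNA above DMSO so AC50 marks induction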). The following applies: HepG2 Attagene TRANS-FACTORIAL CAR reporter. The gist of the method: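 HepG2 cells transiently transfected with GAL4-UAS reporter units; TRANS format reads activity of exogenous chimeric NR-Gal4 protein. After 24 h dosing, reporter mRNA quantified by RT-PCR, 6-FAM labelling and capillary electrophoresis; gain of signal fitted against DMSO.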

In experiment [18] the target is Estrogen receptor (Homo sapiens) (UniProt P03372). Kind of experiment: ATG_ERa_TRANS: Attagene TRANS-FACTORIAL HepG2 Assay for human Estrogen Receptor alpha (ERa) (AID 2282970; active = hit-call score of the fitted dose curve at least 0.9, where 1 is the maximum). The following applies: HepG2 Attagene TRANS ERa GAL4 reporter, mRNA. The essentials: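 Cells: HepG2, transiently transfected. Construct: GAL4-UAS reporter units regulated by exogenous NR-Gal4 chimeras. Time: 24 h. Detection: reporter mRNA by RT-PCR, capillary electrophoresis, fluorescence. Baseline: DMSO, upward fitting.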
Chain of Estrogen receptor (Homo sapiens) (P03372 whole entry, looked up, the tested form may be a part): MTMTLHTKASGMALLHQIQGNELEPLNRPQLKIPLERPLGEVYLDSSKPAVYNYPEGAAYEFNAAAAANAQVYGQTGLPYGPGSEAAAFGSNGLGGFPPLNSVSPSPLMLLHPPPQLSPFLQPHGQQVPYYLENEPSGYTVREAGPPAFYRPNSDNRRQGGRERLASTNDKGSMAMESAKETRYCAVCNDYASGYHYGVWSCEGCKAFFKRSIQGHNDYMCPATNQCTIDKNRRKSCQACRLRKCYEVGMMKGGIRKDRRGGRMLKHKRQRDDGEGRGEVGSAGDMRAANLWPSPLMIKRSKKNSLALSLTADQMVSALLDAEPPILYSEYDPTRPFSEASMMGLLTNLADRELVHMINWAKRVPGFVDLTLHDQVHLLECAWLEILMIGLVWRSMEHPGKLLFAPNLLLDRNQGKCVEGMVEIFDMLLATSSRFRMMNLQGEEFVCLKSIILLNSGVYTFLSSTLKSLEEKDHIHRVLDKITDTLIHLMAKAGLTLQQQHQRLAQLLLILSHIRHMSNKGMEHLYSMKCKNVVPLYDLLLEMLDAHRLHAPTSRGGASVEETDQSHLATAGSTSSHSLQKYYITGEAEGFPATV

A short description of experiment [19]: ATG_GAL4_TRANS: Attagene TRANS-FACTORIAL HepG2 Assay for GAL4 (Internal Marker) (AID 2282976; active = hit-call score of the fitted dose curve at least 0.9, where 1 is the maximum). The following applies: HepG2 Attagene TRANS GAL4 internal marker reporter. The gist of the method:
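In transfected human HepG2 liver cells dosed 24 h, GAL4 reporter mRNA serves as a baseline marker. Detection by RT-PCR with fluorescent capillary electrophoresis, activity fitted upward relative to DMSO.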

Each structure is given as a SMILES string. Inconclusive results are not listed. Calls of active or inactive are those of the source. Rule for the calls, unless noted: active = hit-call score of the fitted dose curve at least 0.9, where 1 is the maximum; inactive = score below 0.9.

Chain of Paired box protein Pax-6 (Homo sapiens) (P26367 whole entry, looked up): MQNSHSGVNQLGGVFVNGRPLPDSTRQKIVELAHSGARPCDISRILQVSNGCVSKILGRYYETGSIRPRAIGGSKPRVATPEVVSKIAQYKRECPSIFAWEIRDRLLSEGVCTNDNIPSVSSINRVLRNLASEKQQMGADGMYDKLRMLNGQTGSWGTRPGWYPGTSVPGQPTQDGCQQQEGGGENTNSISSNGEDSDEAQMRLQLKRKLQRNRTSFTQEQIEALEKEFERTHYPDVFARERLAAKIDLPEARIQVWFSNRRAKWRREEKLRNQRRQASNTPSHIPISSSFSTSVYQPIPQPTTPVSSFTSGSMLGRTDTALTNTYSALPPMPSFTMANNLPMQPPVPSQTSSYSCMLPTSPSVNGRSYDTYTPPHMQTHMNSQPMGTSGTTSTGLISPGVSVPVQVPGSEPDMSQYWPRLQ
Chain of Nuclear receptor subfamily 1 group I member 3 (Homo sapiens) (Q14994 whole entry, looked up, the tested form may be a part): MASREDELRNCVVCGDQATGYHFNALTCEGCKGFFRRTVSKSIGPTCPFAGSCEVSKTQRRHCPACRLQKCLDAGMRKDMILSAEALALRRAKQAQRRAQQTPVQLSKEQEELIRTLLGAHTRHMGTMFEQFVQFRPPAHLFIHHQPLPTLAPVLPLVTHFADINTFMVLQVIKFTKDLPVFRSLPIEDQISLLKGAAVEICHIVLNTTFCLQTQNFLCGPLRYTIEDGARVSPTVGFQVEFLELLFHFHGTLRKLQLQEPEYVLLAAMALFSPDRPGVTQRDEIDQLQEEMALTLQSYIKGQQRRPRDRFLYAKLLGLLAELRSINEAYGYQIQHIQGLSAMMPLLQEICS
Chain of Signal transducer and activator of transcription 3 (Homo sapiens) (P40763 whole entry, looked up): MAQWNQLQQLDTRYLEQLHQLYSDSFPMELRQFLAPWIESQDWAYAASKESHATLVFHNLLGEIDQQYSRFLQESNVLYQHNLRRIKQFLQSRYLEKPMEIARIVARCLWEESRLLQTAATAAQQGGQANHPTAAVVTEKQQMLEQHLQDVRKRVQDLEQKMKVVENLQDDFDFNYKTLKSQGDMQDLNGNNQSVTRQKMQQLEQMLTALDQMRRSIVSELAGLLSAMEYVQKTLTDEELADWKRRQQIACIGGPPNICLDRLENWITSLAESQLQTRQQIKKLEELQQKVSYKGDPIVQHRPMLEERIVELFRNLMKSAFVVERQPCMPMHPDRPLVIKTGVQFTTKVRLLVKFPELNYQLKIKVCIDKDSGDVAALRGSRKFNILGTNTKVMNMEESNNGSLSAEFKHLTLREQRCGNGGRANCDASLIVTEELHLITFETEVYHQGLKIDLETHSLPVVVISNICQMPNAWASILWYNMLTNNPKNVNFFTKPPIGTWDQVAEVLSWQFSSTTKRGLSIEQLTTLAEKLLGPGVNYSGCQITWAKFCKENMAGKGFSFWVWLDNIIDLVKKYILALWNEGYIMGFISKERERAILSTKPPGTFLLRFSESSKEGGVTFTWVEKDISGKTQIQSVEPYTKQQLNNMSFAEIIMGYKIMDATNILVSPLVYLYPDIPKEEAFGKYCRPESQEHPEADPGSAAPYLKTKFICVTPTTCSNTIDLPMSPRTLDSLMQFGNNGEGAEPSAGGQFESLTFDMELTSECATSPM

In the case of `N#CC1(N)CCCCC1`, the result in experiment [1], in experiment [2], in experiment [3], in [4], in [5] and in [6] was inactive. Moreover, the call in experiment [7], in experiment [8], in experiment [9], in experiment [10], in [11] and in [12] was inactive. Further, the call in experiment [13] and in experiment [14] was inactive.

Consider `CC(C)c1ccc(O)c(C(C)C)c1`, for which the outcome in experiment [1], in experiment [15], in [4], in experiment [16], in experiment [5] and in experiment [6] was inactive. Besides, the outcome in [7], in experiment [8], in experiment [9], in [10], in experiment [11] and in experiment [12] was inactive. For the same compound, the call in [17], in [13] and in experiment [14] was inactive. Also, the AC50 – broadly, the concentration giving half of the maximal activity seen – in experiment [3] was 2.98 µM (active); in experiment [18] it was 33.4 µM (active).

Take `C=C(C)C1CC=C(C)CC1` (configuration not stated): the outcome in [1], in experiment [2], in experiment [3], in [16], in experiment [5] and in experiment [6] was inactive. Besides, the compound was called inactive in experiment [7], in [8], in experiment [9], in experiment [10], in experiment [11] and in experiment [17]. The outcome in [18], in experiment [13] and in experiment [19] was inactive.

As for `CC(CC(C)C)=NO`, the outcome in experiment [1], in [2], in experiment [3], in experiment [4], in [5] and in experiment [6] was inactive. Moreover, the compound was classed as inactive in experiment [7], in [9], in experiment [10], in experiment [13] and in experiment [19].

In the case of `CC1=C(O)C(=O)C(C)O1` (configuration not stated), the result in experiment [1], in experiment [2], in experiment [3], in experiment [4], in experiment [16] and in [5] was inactive. Besides, the result in experiment [6], in [8], in [9], in experiment [10], in experiment [11] and in experiment [17] was inactive. For the same compound, the result in experiment [18], in [13] and in experiment [19] was inactive.
